Experimental data from PubChem BioAssay (NCATS).
Unmarked numbers belong to inactive results. Inconclusive results are not listed. A call without a number means that no potency is given here. Active and inactive are the calls of the source. Unless noted, calls follow the shape of the dose curve; as a rule, active = well fitted curve in the direction sought with a large enough effect; inconclusive = small, poorly fitted or top-dose-only effect, or another doubt; inactive = no such curve, though single readings can be large; an effect the other way counts as inactive or inconclusive.

How the values were obtained:
[1] = molecular target: Cytochrome P450 1A2 (Homo sapiens) (UniProt P05177); experiment: p450-cyp1a2 (AID 410; calls by dose curve; also: potency is read from the fitted curve at half-maximal effect)
How it was run: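 Luminescent readout of luciferin formed from Luciferin-ME by human CYP1A2; data normalized against complete inhibition by 57 uM furafylline. Enzyme 20nM, substrate 100uM at Km, 100mM KPO4 buffer, 60 min reaction at room temperature.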

[2] = molecular target: Glucocorticoid receptor (Homo sapiens) (UniProt P04150); experiment: GR-EFC Redistribution (AID 451; calls by dose curve; also: potency is read from the fitted curve at half-maximal effect); conditions: CHO-K1 GR-EFC translocation, beta-gal luminescence, 2 h
How it was run: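 CHO-K1 cells expressing nuclear EA and GR-ED fragments of b-gal; compounds titrated up to 46 uM final, 2 h at 37 C. GR nuclear translocation read as complemented b-gal luminescence after 1 h RT detection.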

[3] = molecular target: Mitogen-activated protein kinase 10 (Mus musculus) (UniProt Q61831); experiment: JNK3 AlphaScreen Assay (AID 530; active = well fitted curve in either direction with a large enough effect, not every such curve was filed as active;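 also: kinase came from lysate of stimulated human HepG2 cells; signal reports phosphorylation of biotinylated GST-cJun 1-79 at Ser73 with 10 µM ATP; series mostly up to about 57 µM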)
How it was run: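 Pre-activated (IL-1β/TNFα) JNK3 in HepG2 lysates phosphorylates biotin-GST-cJun(1-79), 10 uM ATP; anti-phospho-cJun(Ser73) AlphaScreen read at room temperature, pH 7.6 Tris buffer. Compounds pre-incubated 15 min as titrations.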

[4] = molecular target: 3',5'-cyclic-AMP phosphodiesterase 4B (Homo sapiens) (UniProt Q07343); experiment: qHTS Assay for Inhibitors of PDE-IV (AID 607; active = well fitted activation curve with a large enough effect in the main read-out, with a control signal flat, not every such curve was filed as active)
How it was run: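 HEK293 ACTOne cells with CNG channel (1000/well), endogenous PDE4; membrane potential dye, compounds up to 22.9 uM final. Fluorescence Ex 535/Em 590; RO 20-1724 (100 uM final) as reference.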

[5] = molecular target: Ubiquitin carboxyl-terminal hydrolase 1 (Homo sapiens) (UniProt O94782); experiment: Inhibitors of USP1/UAF1: Pilot qHTS (AID 504865); also: nearly all actives have a fitted effect of over 35% in size; also: potency is read from the fitted curve at half-maximal effect
How it was run: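 USP1/UAF1 complex (1nM) preincubated with compound 15 min at room temperature, then Ub-Rho substrate (150nM final) added. Fluorescence read kinetically at 480/540 nm, 6 reads every 60 seconds. Buffer: 50mM HEPES pH 7.8, 0.5mM EDTA, 0.1 mg/ml BSA, 1mM TCEP, 0.01% Tween-20.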

[6] = molecular target: DNA dC->dU-editing enzyme APOBEC-3G (Homo sapiens) (UniProt Q9HC16); experiment: qHTS for inhibitors of Vif-A3G interactions: Validation (AID 588379)
How it was run: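 HeLa cells stably expressing Vif and A3G-eYFP, 700 cells/well, incubated overnight at 37 deg C, then exposed to compound overnight at 37 deg C. Inhibition of Vif-mediated degradation read as increased yellow fluorescence (Ex 488/Em 500-530) by laser-scanning cytometry.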

[7] = system: Zika virus NS2B-NS3 protease; experiment: Primary screen GU AMC qHTS for Zika virus inhibitors (AID 1347154); also: nearly all actives have a fitted effect of over 70% in size
How it was run: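 Unlinked Zika NS2B hydrophilic domain–NS3 protease complex at 25 nM in 10 mM Tris-HCl pH 8.0, 0.01% Tween 20, with an AMC peptide substrate. Fluorescence change (340/450 nm) over 15 min at room temperature, normalized to controls, fitted to 4-parameter Hill.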

[8] = Primary qHTS for small molecule stabilizers of the endoplasmic reticulum resident proteome: Secreted ER Calcium Modulated Protein (SERCaMP) assay (AID 1508630)
How it was run: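 GLuc-SERCaMP-expressing SH-SY5Y cells, pretreated 16 h with compound, are challenged with thapsigargin to empty ER calcium stores; after 4 h, coelenterazine is added directly to the medium and luminescence is imaged.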

[9] = molecular target: Glucocorticoid receptor (Homo sapiens) (UniProt P04150); experiment: GR-GFP Redistribution (AID 450;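 active = compounds whose dose series gives a full or clear partial fitted curve of increased nuclear translocation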; also: potency is read from the fitted curve at half-maximal effect); conditions: U2OS GR-GFP nuclear translocation, laser cytometry, 2 h
[10] = molecular target: Cytochrome P450 3A4 (Homo sapiens) (UniProt P08684); experiment: qHTS Assay for Activators of Cytochrome P450 3A4 (AID 885); also: nearly all actives have a fitted effect of over 65% in size; also: potency is read from the fitted curve at half-maximal effect
How it was run: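 Human CYP3A4 (20 nM) with Luciferin-PPXE at 25 uM (its KM) in 200 mM KPO4; 10 min compound preincubation, then NADPH regeneration and 60 min reaction at RT. Luciferin read by luminescence; normalized to 57 uM ketoconazole full inhibition.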

[11] = molecular target: Cytochrome P450 2C19 (Homo sapiens) (UniProt P33261); experiment: qHTS Assay for Inhibitors and Substrates of Cytochrome P450 2C19 (AID 899); also: potency is read from the fitted curve at half-maximal effect; nearly all actives have a fitted effect of over 60% in size
How it was run: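 Luminescent read-out of luciferin formed from Luciferin-H EGE (10uM, equal to KM). Enzyme 5nM in 50mM KPO4; compound added, 10 min at 37C, then NADPH regenerating system for 60 min at 37C. Full inhibition defined by 57uM ketoconazole.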

[12] = molecular target: Cytochrome P450 3A4 (Homo sapiens) (UniProt P08684); experiment: qHTS Assay for Inhibitors and Substrates of Cytochrome P450 3A4 (AID 884); also: nearly all actives have a fitted effect of over 50% in size; also: potency is read from the fitted curve at half-maximal effect
How it was run: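 20 nM human CYP3A4 with 25 uM Luciferin-PPXE (at KM) in 200 mM KPO4, preincubated 10 min with compound; NADPH regeneration started a 60 min RT reaction. Luciferin detected by luminescence, normalized to 57 uM ketoconazole as full inhibition.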

[13] = molecular target: Cytochrome P450 2D6 (Homo sapiens) (UniProt P10635); experiment: qHTS Assay for Inhibitors and Substrates of Cytochrome P450 2D6 (AID 891); also: potency is read from the fitted curve at half-maximal effect; nearly all actives have a fitted effect of over 60% in size
How it was run: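 Human CYP2D6 (5 nM) with 30 uM Luciferin-ME EGE (at Km) in 100 mM KPO4, compound preincubated 10 min, then NADPH regeneration system for 60 min at room temperature. Luciferin read by luminescence; normalized to 1.43 uM quinidine.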

[14] = molecular target: Cytochrome P450 2C9 (Homo sapiens) (UniProt P11712); experiment: qHTS Assay for Inhibitors and Substrates of Cytochrome P450 2C9 (AID 883); also: nearly all actives have a fitted effect of over 60% in size; also: potency is read from the fitted curve at half-maximal effect
How it was run: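 10nM CYP2C9 + 100uM Luciferin-H (=KM), 25mM KPO4; cpd 10 min 37C; NADPH regen, 60 min 37C; stop/detect with P450 Glo-Buffer 20 min; luminescence. Norm. to 57uM sulphaphenazole as full inhibition.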

[15] = qHTS for Inhibitors of the vitamin D receptor (VDR): Hit Validation using a Texas Red Assay (AID 602201); conditions: VDR coregulator binding, Texas Red fluorescence polarization; agonist-bound VDR ligand-binding domain; also: potency is read from the fitted curve at half-maximal effect
How it was run: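 Fluorescence polarization with 1.5 uM VDR-LBD, LG19078 and 7 nM Texas Red (final). After 2 hours at ambient temperature, read at Ex 595 nm/Em 615 nm.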

Sequence of Cytochrome P450 2C9 (Homo sapiens) (P11712 whole entry, looked up): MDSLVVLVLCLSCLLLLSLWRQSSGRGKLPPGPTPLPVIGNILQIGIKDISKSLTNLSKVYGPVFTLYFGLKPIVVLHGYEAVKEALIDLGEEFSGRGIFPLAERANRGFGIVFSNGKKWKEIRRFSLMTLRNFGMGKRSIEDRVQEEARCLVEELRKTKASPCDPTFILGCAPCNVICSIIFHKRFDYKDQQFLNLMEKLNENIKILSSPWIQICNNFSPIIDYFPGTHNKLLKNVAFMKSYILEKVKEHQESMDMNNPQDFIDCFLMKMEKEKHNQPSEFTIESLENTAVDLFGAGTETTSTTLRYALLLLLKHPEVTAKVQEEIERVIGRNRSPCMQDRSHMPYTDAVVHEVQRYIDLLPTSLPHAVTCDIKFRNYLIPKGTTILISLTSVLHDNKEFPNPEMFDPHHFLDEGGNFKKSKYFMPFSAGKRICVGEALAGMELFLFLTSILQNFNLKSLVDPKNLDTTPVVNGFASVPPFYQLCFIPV
Sequence of Glucocorticoid receptor (Homo sapiens) (P04150 whole entry, looked up, the tested form may be a part): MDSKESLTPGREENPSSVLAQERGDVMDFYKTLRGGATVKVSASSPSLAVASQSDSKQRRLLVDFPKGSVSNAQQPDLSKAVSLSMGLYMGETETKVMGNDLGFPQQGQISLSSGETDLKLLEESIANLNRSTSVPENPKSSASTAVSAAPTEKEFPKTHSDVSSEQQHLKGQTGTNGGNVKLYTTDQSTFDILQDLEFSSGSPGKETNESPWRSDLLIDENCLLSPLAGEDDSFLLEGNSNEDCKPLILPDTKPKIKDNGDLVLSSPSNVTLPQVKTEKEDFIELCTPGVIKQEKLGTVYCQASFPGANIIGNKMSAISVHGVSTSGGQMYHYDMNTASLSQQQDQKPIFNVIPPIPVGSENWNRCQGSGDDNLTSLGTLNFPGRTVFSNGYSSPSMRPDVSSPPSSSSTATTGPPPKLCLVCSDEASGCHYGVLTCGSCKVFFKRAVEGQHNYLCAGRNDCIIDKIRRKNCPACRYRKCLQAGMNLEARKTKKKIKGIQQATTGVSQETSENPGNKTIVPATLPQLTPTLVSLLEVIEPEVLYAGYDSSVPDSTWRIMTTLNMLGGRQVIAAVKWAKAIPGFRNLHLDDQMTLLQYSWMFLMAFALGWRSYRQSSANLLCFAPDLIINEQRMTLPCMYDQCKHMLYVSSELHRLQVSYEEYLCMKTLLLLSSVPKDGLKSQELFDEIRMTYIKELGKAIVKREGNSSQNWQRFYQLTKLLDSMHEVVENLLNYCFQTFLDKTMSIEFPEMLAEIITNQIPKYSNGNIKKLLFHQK
Sequence of Ubiquitin carboxyl-terminal hydrolase 1 (Homo sapiens) (O94782 whole entry, looked up): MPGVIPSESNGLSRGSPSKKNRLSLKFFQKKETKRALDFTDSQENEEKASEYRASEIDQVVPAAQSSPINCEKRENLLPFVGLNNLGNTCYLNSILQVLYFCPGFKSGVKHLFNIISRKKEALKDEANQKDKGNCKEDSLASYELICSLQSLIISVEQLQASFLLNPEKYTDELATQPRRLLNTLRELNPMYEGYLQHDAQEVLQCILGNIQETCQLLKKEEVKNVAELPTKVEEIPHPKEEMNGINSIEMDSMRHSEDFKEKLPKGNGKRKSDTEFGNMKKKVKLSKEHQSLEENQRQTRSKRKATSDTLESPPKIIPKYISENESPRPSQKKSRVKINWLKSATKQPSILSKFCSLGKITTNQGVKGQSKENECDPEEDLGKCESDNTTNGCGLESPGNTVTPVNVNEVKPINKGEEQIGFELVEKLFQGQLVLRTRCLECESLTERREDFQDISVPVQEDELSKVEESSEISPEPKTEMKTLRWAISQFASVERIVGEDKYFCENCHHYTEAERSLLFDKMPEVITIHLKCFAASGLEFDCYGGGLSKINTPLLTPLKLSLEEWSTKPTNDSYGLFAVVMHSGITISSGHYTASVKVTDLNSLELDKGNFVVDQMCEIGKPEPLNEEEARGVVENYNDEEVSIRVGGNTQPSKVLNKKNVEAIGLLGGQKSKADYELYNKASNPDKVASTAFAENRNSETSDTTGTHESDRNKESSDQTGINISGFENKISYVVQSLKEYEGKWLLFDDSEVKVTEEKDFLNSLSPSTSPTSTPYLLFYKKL
Sequence of DNA dC->dU-editing enzyme APOBEC-3G (Homo sapiens) (Q9HC16 whole entry, looked up): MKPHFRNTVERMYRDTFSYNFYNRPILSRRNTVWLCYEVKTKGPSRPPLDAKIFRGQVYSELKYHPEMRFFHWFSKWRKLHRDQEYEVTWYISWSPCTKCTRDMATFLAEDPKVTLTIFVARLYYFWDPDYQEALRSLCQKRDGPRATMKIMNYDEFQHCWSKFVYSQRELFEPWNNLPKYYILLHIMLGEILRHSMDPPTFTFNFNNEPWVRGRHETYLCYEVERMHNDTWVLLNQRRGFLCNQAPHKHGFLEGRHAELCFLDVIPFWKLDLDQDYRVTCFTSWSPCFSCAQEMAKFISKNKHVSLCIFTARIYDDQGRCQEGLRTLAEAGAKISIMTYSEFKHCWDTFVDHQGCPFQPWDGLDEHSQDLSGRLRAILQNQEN
Sequence of Cytochrome P450 2C19 (Homo sapiens) (P33261 whole entry, looked up): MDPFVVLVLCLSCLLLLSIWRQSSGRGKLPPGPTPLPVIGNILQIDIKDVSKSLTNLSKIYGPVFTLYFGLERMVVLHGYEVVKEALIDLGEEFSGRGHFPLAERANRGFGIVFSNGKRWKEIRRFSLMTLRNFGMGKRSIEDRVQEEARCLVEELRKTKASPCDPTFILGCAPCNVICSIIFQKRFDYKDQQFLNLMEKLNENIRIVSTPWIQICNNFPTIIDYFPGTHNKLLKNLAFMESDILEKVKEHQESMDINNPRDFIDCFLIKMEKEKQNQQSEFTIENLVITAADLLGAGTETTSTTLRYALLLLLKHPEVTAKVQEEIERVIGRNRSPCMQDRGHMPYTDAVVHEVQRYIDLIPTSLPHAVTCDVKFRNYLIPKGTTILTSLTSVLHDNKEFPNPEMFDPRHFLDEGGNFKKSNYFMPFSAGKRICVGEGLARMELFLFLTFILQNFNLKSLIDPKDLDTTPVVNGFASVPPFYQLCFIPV
Sequence of 3',5'-cyclic-AMP phosphodiesterase 4B (Homo sapiens) (Q07343 whole entry, looked up): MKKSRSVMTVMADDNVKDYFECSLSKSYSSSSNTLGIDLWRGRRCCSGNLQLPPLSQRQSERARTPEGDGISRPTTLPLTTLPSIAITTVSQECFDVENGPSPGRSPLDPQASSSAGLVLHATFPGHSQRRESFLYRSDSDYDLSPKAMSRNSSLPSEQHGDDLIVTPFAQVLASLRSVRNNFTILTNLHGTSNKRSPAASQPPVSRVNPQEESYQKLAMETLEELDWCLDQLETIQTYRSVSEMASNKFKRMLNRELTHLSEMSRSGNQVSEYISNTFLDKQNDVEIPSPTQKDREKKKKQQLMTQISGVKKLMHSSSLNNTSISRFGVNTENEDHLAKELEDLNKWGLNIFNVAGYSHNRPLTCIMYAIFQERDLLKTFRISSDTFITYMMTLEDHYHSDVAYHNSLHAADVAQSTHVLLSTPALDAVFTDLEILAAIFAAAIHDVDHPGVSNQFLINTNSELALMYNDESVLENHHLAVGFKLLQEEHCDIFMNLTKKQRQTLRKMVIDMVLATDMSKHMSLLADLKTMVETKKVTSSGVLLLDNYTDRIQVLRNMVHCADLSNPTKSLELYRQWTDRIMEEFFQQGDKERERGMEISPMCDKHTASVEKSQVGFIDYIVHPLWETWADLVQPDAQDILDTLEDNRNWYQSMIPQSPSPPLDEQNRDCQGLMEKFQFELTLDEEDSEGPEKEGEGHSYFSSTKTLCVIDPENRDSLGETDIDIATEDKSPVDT
Sequence of Cytochrome P450 2D6 (Homo sapiens) (P10635 whole entry, looked up): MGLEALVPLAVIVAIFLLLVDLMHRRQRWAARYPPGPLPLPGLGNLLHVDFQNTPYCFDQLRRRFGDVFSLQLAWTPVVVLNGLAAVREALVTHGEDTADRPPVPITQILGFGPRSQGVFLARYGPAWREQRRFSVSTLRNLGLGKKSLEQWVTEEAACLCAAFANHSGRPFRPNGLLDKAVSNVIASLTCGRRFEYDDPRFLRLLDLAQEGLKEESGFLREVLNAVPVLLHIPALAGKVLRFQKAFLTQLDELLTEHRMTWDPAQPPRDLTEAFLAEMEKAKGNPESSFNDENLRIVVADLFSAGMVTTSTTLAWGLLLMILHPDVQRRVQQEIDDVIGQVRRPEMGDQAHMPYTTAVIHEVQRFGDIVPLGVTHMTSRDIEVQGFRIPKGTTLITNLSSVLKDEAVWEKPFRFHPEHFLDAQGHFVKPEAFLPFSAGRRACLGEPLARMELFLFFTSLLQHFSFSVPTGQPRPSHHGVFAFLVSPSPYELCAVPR
Sequence of Cytochrome P450 3A4 (Homo sapiens) (P08684 whole entry, looked up): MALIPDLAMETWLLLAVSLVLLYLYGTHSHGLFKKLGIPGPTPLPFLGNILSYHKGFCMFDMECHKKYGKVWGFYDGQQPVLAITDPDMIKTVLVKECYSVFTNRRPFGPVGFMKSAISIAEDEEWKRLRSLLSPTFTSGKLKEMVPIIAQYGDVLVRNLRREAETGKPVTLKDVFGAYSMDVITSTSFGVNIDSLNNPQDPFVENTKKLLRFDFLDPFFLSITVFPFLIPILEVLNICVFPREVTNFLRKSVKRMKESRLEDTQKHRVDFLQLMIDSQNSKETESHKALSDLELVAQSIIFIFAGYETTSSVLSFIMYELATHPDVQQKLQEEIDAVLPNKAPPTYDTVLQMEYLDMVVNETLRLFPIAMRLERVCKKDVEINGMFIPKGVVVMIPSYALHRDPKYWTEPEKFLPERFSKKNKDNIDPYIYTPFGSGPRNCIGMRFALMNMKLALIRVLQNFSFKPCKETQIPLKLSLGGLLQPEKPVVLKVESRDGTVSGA

SMILES	Potency [1]	Potency [2]	Potency [3]	Potency [4]	Potency [5]	Potency [6]	Potency [7]	Potency [8]	Potency [9]	Potency [10]	Potency [11]	Potency [12]	Potency [13]	Potency [14]	Potency [15]
O=C(NCCN1CCCCC1)c1ccc(I)cc1	25.1 µM (active)	> 46 µM	inactive	inactive	inactive	inactive	inactive	inactive	–	–	–	–	–	–	–
CCc1cc2c(c(CC)n1)CCC(=O)N2Cc1ccc(-c2ccccc2-c2nn[nH]n2)cc1	inactive	> 46 µM	inactive	–	–	inactive	inactive	inactive	> 46 µM	inactive	5.01 µM (active)	–	–	–	–
COc1ccc(OC)c2c(=S)c3ccccc3[nH]c12	0.0631 µM (active)	> 46 µM	–	inactive	–	inactive	inactive	inactive	> 46 µM	inactive	–	7.94 µM (active)	–	–	–
CS(=O)(=O)Nc1ccc([N+](=O)[O-])cc1OC1CCCCC1	3.98 µM (active)	> 46 µM	–	–	–	inactive	inactive	inactive	> 46 µM	inactive	0.0794 µM (active)	–	0.0501 µM (active)	–	–
CCCn1c(=O)[nH]c2nc(-c3ccc(S(=O)(=O)O)cc3)[nH]c2c1=O	inactive	> 46 µM	–	–	inactive	inactive	inactive	inactive	–	–	–	inactive	7.94 µM (active)	inactive	–
CCOC(=O)C1=C(N)Oc2ccc(Br)cc2[C@@H]1[C@@H](C#N)C(=O)OCC	0.251 µM (active)	> 46 µM	inactive	inactive	–	inactive	inactive	inactive	–	–	–	–	–	–	–
CCCN(C/C=C\I)[C@@H]1CCc2cccc(O)c2C1	2.51 µM (active)	–	inactive	–	–	inactive	inactive	inactive	–	25.1 µM (active)	–	inactive	–	–	–
O=C(c1ccccc1)[C@@H]1O[C@H]1c1ccc(-c2ccccc2)cc1	6.31 µM (active)	> 46 µM	–	–	–	inactive	inactive	inactive	> 46 µM	–	–	–	–	–	–
COc1cccc(C=NC=Nc2cccc(OC)c2)c1	1 µM (active)	> 46 µM	–	–	–	inactive	inactive	inactive	> 46 µM	inactive	–	–	–	–	–
NCCCCCCCCCCNS(=O)(=O)c1cccc2c(Cl)cccc12	15.8 µM (active)	> 46 µM	inactive	–	–	inactive	inactive	inactive	–	inactive	0.0794 µM (active)	2.51 µM (active)	1.26 µM (active)	0.0501 µM (active)	–
O=C1c2ccccc2CC[C@H]1CNCCc1ccc(O)cc1	20 µM (active)	> 46 µM	–	inactive	–	inactive	inactive	inactive	> 46 µM	inactive	–	–	0.398 µM (active)	–	25.1 µM (active)
C#CCCCCCCCCCCCCCCCC(=O)O	6.31 µM (active)	–	–	inactive	–	inactive	inactive	inactive	> 46 µM	–	–	–	–	–	–
C=CCN1CCN(c2nc3ccccc3nc2C#N)CC1	0.1 µM (active)	> 46 µM	–	inactive	–	inactive	inactive	inactive	> 46 µM	inactive	–	–	1.26 µM (active)	–	–
COc1ccc(-c2ccc(=N)n(CCCC(=O)O)n2)cc1	–	> 46 µM	inactive	–	inactive	inactive	inactive	inactive	> 46 µM	–	0.158 µM (active)	–	3.98 µM (active)	3.16 µM (active)	–
CCS(=O)(=O)N1CCC[C@H]2CN3CCc4cc(OC)ccc4[C@@H]3C[C@@H]21	–	> 46 µM	inactive	–	inactive	inactive	inactive	inactive	> 46 µM	inactive	–	5.01 µM (active)	–	inactive	–
Cc1cc(C)c(S(=O)(=O)Nc2cccc(C(F)(F)F)c2)c(C)c1	–	> 46 µM	inactive	–	–	inactive	inactive	inactive	> 46 µM	inactive	3.16 µM (active)	–	–	–	–
COc1cc2c(cc1OC)C(c1ccc(N)cc1)=NNC(=O)C2	–	> 46 µM	inactive	inactive	–	inactive	inactive	inactive	> 46 µM	inactive	–	–	–	–	–
CNC(=O)[C@H]1O[C@H](n2cnc3c(NCc4cccc(I)c4)nc(Cl)nc32)[C@@H](O)[C@@H]1O	–	> 46 µM	–	inactive	–	inactive	inactive	inactive	> 46 µM	–	–	–	–	–	–
CCCCCCCCCCCCC(=O)N1CCCC[C@H]1CNC(=O)[C@@H](N)CCCCN	–	> 46 µM	–	inactive	50.1 µM (active)	inactive	inactive	inactive	> 46 µM	–	7.94 µM (active)	–	–	–	–
CC(C)(C)c1cc(O)c(C(C)(C)C)cc1O	–	> 46 µM	–	–	–	inactive	inactive	inactive	> 46 µM	–	–	–	–	–	–
